Source: PubChem BioAssay AID623970 (The Scripps Research Institute Molecular Screening Center, 2012)
Where “and” joins values, the source holds several entries; their conditions need not be identical. Identical values can stand only once. Some compounds were tested as several samples or in several runs, with calls that do not always agree. Calls of active or inactive are those of the source. Cut-off read from the data, not from the text of the source: active = IC50 below about 90 µM; inactive = the rest.

experiment: DNA binding via SYBR dye displacement, late-stage follow-up, artefact control for HCV NS3 helicase inhibitor project, biochemical, fluorescence (AID 623970)

| Structure (SMILES) | IC50 |
| --- | --- |
| Cc1ccc2nc(-c3ccc4nc(-c5ccc6nc(-c7ccc8nc(-c9ccc(N)cc9)sc8c7)sc6c5)sc4c3)sc2c1S(=O)(=O)O | 14 µM (active) |
| Cc1ccc2nc(-c3ccc4nc(-c5ccc(N)cc5)sc4c3)sc2c1S(=O)(=O)O | > 100 µM (inactive) and 23 µM (active) |
| CCN(CC)c1ccc(-c2nc3ccc(-c4nc5ccc(C)c(S(=O)(=O)O)c5s4)cc3s2)cc1 | 26 µM (active) |
| Cc1ccc2nc(-c3ccc(NC(=O)c4ccc(NC(=O)c5ccc(C(F)(F)F)cc5)cc4)cc3)sc2c1S(=O)(=O)O | > 100 µM (inactive) |
| Cc1ccc2nc(-c3ccc4nc(-c5ccc(NC(=O)c6ccc(F)cc6)cc5)sc4c3)sc2c1S(=O)(=O)O | > 100 µM (inactive) |
| Cc1ccc2nc(-c3ccc4nc(-c5ccc(NC(=O)c6cccc7ccccc67)cc5)sc4c3)sc2c1S(=O)(=O)O | 30 µM (active) |
| Cc1ccc2nc(-c3ccc(NC(=O)c4ccc(C(F)(F)F)cc4)cc3)sc2c1S(=O)(=O)O | > 100 µM (inactive) |
